Experimental data: PubChem BioAssay
Active and inactive are the calls of the source.

Experiments:
[1] = test system: Plasmodium falciparum Sir2 (PF13_0152, Sir2A); test: Plasmodium falciparum Sir2A binding compounds – biochemical, small-molecule microarray, 635 nm fluorescence, primary screen (AID 1098); conditions: fluorescence 635 nm, higher = more signal;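 also: score merges spot fluorescence intensity with its signal-to-noise ratio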
[2] = probe aDKK1 binding to arrayed compounds – biochemical, biotinylated probe, 635/667 nm fluorescence, primary screen (AID 1099); conditions: small-molecule microarray, higher = more signal;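 also: score merges 667nm spot fluorescence with signal to noise across triplicate slides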
[3] = probe aCHRDL2 binding to arrayed compounds – biochemical, biotinylated probe, 635/667 nm fluorescence, primary screen (AID 1100); conditions: small-molecule microarray, higher = more signal
[4] = change in splice reporter luminescence, either direction, cell-based, HEK293, spliceosome inhibition project, primary screen (AID 1101); conditions: HEK293 splicing luciferase reporter, 24 h, higher = more signal, called active from +8 up or from −8 down;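 also: HEK293 cells carrying a splicing-competent luciferase reporter gene; test concentration not given here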
[5] = target: Fibroblast growth factor 10 (Homo sapiens) (UniProt O15520); test: compounds binding fibroblast growth factor 10 – biochemical, small-molecule microarray, 635 nm fluorescence, primary screen (AID 1102); conditions: FGF10 binding, fluorescence 635 nm, higher = more signal
Sequence of Fibroblast growth factor 10 (Homo sapiens) (O15520 whole entry, looked up): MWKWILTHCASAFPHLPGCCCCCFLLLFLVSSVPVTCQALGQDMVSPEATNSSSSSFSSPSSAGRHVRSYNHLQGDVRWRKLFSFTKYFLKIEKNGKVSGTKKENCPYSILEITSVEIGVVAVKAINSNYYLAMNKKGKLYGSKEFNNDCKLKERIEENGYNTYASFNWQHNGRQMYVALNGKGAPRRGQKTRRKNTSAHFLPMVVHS

[6] = test system: glycogen synthase kinase-3 (GSK3A per assay name; protocol says GSK3B); test: compounds binding glycogen synthase kinase-3 – biochemical, small-molecule microarray, 635 nm fluorescence, GSK3A, primary screen (AID 1103); conditions: fluorescence 635 nm, higher = more signal; also: the record names both GSK3A and GSK3B
[7] = target: Epidermal growth factor receptor (Homo sapiens) (UniProt P00533); test: compounds binding epidermal growth factor receptor – biochemical, small-molecule microarray, 635 nm fluorescence, primary screen (AID 1104); conditions: EGFR binding, higher = more signal;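 also: score merges 667 nm emission intensity with spot signal to noise over triplicate slides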
Sequence of Epidermal growth factor receptor (Homo sapiens) (P00533 whole entry, looked up): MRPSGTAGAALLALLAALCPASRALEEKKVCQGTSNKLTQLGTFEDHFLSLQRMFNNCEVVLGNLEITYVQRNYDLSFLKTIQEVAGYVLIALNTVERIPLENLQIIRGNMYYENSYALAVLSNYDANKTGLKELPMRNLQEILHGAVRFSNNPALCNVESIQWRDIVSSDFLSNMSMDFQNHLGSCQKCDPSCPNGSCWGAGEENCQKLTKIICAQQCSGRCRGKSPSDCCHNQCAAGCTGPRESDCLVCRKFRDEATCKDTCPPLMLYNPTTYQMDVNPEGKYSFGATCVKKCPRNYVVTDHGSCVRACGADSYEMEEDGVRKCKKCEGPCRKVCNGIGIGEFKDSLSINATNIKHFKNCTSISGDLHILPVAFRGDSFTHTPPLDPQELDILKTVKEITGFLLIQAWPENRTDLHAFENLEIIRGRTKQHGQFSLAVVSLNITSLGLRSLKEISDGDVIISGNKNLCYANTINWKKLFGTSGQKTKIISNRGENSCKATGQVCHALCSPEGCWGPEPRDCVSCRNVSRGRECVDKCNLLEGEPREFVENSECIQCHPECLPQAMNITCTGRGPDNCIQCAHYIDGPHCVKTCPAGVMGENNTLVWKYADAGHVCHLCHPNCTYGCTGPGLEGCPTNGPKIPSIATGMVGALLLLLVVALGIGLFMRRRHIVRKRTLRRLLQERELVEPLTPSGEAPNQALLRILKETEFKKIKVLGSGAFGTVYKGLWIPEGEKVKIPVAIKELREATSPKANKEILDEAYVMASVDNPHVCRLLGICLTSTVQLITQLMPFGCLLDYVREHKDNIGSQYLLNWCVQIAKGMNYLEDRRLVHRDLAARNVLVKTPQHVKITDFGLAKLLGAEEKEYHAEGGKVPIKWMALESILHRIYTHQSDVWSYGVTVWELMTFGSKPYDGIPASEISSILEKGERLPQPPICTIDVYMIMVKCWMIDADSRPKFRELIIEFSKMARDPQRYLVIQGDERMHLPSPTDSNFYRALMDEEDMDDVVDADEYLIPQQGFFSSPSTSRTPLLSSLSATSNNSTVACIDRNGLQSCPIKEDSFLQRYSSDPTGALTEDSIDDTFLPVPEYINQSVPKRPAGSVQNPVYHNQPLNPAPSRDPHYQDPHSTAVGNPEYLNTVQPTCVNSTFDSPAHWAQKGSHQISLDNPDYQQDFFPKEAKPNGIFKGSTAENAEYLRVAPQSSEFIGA

[8] = target: Follistatin-related protein 3 (Homo sapiens) (UniProt O95633); test: compounds binding follistatin-related protein 3 – biochemical, small-molecule microarray, 635 nm fluorescence, primary screen (AID 1105); conditions: FSTL3 binding, higher = more signal;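 also: score merges emission near 667 nm and signal to noise per printed spot across three slides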
Sequence of Follistatin-related protein 3 (Homo sapiens) (O95633 whole entry, looked up): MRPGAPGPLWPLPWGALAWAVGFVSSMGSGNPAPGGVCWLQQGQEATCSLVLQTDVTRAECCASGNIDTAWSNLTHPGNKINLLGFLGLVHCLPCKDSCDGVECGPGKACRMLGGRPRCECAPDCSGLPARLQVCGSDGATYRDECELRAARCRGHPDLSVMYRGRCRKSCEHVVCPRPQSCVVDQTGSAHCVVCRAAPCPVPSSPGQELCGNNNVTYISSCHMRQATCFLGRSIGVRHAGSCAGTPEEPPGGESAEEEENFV

[9] = target: Dickkopf-related protein 1 (Homo sapiens) (UniProt O94907); test: small molecules binding DKK1 protein – biochemical, small-molecule microarray, 635 nm fluorescence scan, primary screen (AID 1106); conditions: higher = more signal;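 also: score merges emission near 667 nm with signal to noise over three replicate slides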
Sequence of Dickkopf-related protein 1 (Homo sapiens) (O94907 whole entry, looked up): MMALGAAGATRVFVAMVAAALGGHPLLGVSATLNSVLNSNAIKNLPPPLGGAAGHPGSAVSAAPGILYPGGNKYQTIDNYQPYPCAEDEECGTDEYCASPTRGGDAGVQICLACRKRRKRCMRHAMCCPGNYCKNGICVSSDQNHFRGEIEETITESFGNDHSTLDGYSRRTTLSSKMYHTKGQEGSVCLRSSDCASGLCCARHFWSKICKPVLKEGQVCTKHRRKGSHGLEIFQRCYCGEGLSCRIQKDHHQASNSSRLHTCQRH

[10] = test system: Inhibin beta A chain (activin A); test: small molecules binding activin A – biochemical, small-molecule microarray, 635 nm fluorescence scan, primary screen (AID 1107); conditions: INHBA, higher = more signal;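 also: mouse activin A protein probed at 4.33 µg/mL on printed slides; score merges bound-protein fluorescence near 667 nm with spot signal-to-noise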
[11] = test system: Human papillomavirus type 1a protein E7 (residues 44-93); test: small molecules binding HPV E7 44-93 – biochemical, small-molecule microarray, residues 44-93, 635 nm fluorescence, primary screen (AID 1108); conditions: fluorescence 635 nm, higher = more signal;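 also: E7 fragment applied at 1 µg/mL in TBST for 1 h at 4 C; score combines spot fluorescence with its signal to noise ratio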
[12] = hepatitis C replication reporter changes, two-sided – Huh7 cells, luciferase reporter, HCV replication inhibitor project, primary screen (AID 1109); conditions: Huh7 HCV replicon luciferase reporter, 48 h; higher = more signal;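 also: huh7 hepatoma cells harbouring a luciferase neomycin HCV replicon reporter; luciferase luminescence as measure of HCV replicon replication; test concentration not given here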
[13] = target: Left-right determination factor 2 (Homo sapiens) (UniProt O00292); test: small molecules binding LEFTY2 protein – biochemical, small-molecule microarray, 635 nm fluorescence scan, primary screen (AID 1110); conditions: higher = more signal
Sequence of Left-right determination factor 2 (Homo sapiens) (O00292 whole entry, looked up): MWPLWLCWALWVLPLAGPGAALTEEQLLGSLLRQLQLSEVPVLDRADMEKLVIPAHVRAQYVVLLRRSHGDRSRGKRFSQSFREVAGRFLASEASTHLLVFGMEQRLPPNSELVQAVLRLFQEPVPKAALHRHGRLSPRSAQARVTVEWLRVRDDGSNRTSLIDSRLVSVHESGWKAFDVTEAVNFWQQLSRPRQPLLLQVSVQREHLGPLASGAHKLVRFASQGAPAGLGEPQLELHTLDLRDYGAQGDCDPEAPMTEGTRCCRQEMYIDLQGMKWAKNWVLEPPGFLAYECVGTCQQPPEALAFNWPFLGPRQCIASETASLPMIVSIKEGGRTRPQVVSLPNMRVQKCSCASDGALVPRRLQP

[14] = target: Calmodulin-1 (Homo sapiens) (UniProt P0DP23); test: small molecules binding calmodulin-1 with EGTA – biochemical, small-molecule microarray, Cy5-labelled CALM1, profiling panel (AID 1111); conditions: Cy5-CALM1 binding fluorescence, higher = more signal;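 also: labelled calmodulin applied in Tris saline Tween buffer holding calcium plus EGTA and DTT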
[15] = target: Calmodulin-1 (Homo sapiens) (UniProt P0DP23); test: small molecules binding Ca-loaded calmodulin-1 – biochemical, small-molecule microarray, Cy5-labelled CALM1, plus calcium, artefact control for SMM control-protein annotation, profiling panel (AID 1112); conditions: Cy5-CALM1 binding fluorescence, higher = more signal;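 also: score merges spot fluorescence with signal to noise from triplicate slides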
[16] = probe aWnt5a binding to arrayed compounds – biochemical, biotinylated probe, 635/667 nm fluorescence, primary screen (AID 1113); conditions: small-molecule microarray, higher = more signal;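 also: score merges 667 nm fluorescence intensity with signal-to-noise per printed feature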
[17] = probe aShh binding to arrayed compounds – biochemical, biotinylated probe, 635/667 nm fluorescence, primary screen (AID 1114); conditions: small-molecule microarray, higher = more signal;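 also: probe is biotin-labelled aShh protein from a stem cell growth factor screen; measures binding of labelled protein to compounds printed on the slide; score merges feature fluorescence at 667 nm with signal-to-noise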
[18] = probe aNog binding to arrayed compounds – biochemical, biotinylated probe, 635/667 nm fluorescence, primary screen (AID 1115); conditions: small-molecule microarray, higher = more signal;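 also: probe is biotinylated aNog protein used at 0.15 µg/mL for 1 h at 4 C; z-score combines 667 nm fluorescence of each spot with its signal to noise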
[19] = target: Torsin-1A-interacting protein 1 (Homo sapiens) (UniProt Q5JTV8); test: compound microarray binding of lysate hLAP1 – cell lysate, small-molecule microarray, COS7 lysate, 635/667 nm fluorescence, primary screen (AID 1116); conditions: 635 nm fluorescence, higher = more signal
Sequence of Torsin-1A-interacting protein 1 (Homo sapiens) (Q5JTV8 whole entry, looked up): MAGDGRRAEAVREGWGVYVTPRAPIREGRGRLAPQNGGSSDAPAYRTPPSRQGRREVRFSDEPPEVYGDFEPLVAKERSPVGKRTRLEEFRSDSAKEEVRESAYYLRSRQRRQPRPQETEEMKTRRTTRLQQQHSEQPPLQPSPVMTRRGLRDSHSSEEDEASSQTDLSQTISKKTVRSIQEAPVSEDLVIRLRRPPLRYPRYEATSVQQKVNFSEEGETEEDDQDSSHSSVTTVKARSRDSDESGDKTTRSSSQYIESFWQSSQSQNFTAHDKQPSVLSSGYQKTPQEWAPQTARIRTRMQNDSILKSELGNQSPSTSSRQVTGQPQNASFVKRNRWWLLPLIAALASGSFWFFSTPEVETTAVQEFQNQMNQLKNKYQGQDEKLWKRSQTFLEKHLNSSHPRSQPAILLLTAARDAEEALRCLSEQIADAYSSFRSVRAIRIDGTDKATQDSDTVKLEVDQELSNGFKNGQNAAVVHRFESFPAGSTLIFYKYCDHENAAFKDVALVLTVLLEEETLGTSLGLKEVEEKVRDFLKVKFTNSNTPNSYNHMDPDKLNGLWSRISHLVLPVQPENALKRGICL

[20] = target: Alpha-bungarotoxin (Bungarus multicinctus) (UniProt P60615); test: compounds binding labelled alpha-BTX control protein – biochemical, small-molecule microarray, Alexa647 label, 635/667 nm fluorescence, artefact control for SMM control protein annotation, profiling panel (AID 1117); conditions: alpha-BTX-A647 binding fluorescence, higher = more signal
Sequence of Alpha-bungarotoxin (Bungarus multicinctus) (P60615 whole entry, looked up): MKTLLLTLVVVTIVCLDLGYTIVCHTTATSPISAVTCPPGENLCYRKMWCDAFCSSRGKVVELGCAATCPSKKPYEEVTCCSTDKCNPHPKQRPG

SMILES | composite z-score [1] | composite z-score [2] | composite z-score [3] | z-score [4] | composite z-score [5] | composite z-score [6] | composite z-score [7] | composite z-score [8] | composite z-score [9] | composite z-score [10] | composite z-score [11] | z-score [12] | composite z-score [13] | composite z-score [14] | composite z-score [15] | composite z-score [16] | composite z-score [17] | composite z-score [18] | composite z-score [19] | composite z-score [20]
C=C(COC)/C(=C/C[C@@H](OC(=O)c1ccncc1)c1ccc(CO)o1)c1cnc2ccccc2c1 | 1.06 | -0.182 | -0.386 | 0.773 (inactive) | 1.59 | 1.35 | 1.59 | 1.57 | 1.2 | 1.87 | 1.42 | -0.632 | 1.03 | 0.274 | -0.851 | 0.0037 | 0.365 | 0.557 | 1.83 | 2.65
COC(=O)[C@@]1(Cc2ccc(F)cc2)[C@H]2c3cc(C(=O)N4CCCC4)n(CCF)c3C[C@H]2CN1C(=O)c1ccccc1 | 1.62 | 1.98 | 1.02 | -1.72 (inactive) | 0.876 | 0.306 | -0.0069 | 0.418 | 0.555 | 1.03 | 1.13 | -1.43 | -0.359 | 2.74 | 1.32 | 1.04 | 1.79 | 2.99 | 2.42 | 0.602
O=C(O)[C@H](Cc1ccccc1)n1cc(-c2ccccn2)nn1 | -0.0726 | -0.22 | -0.323 | -0.27 (inactive) | 0.3 | 0.507 | 0.211 | 0.333 | 0.227 | 0.325 | 0.55 | 0.107 | -0.0097 | 0.429 | 0.33 | -0.152 | -0.0866 | -0.0827 | 0.524 | 0.35
COCCCNC(=O)[C@@]1(Sc2ccc(C)cc2)CC(=O)N(C2Cc3ccccc3C2)[C@@H]1c1ccc(CO)cc1I | 0.693 | 0.59 | 0.947 | -0.697 (inactive) | -0.235 | -1.1 | -0.689 | -1.58 | -1.77 | 0.388 | -0.499 | -1.05 | -1.31 | -0.176 | 0.0685 | -0.154 | -0.536 | -0.0621 | -0.354 | -0.0078
COCCCNC(=O)[C@@]1(Sc2ccc(C)cc2)CC(=O)N(Cc2cc(C(F)(F)F)cc(C(F)(F)F)c2)[C@@H]1c1ccc(CO)cc1 | 1.08 | -0.0248 | -0.0087 | 0.261 (inactive) | 0.327 | -0.257 | -0.107 | 1.01 | 0.585 | 0.612 | 1.07 | -0.168 | -0.223 | 0.0267 | -0.683 | -0.096 | 0.0136 | -0.0069 | 0.156 | 2.13
COc1cc(OC)c(C(O)C2C=CC3C(=O)N(c4ccccc4)C(=O)C3N2Nc2ccc(C#N)cc2)cc1Br (stereo not given) | 0.842 | 1.56 | 1.4 | 1.47 (inactive) | 1.18 | 0.687 | 0.763 | 0.95 | -0.0884 | 0.664 | 1.36 | -0.519 | 0.0166 | 2.19 | 0.992 | 0.471 | 0.196 | 0.81 | 2.18 | 2.42
COc1c(C)cc(-c2cc3c(c(-c4ccccc4)n2)[Si](C(C)C)(C(C)C)OC3)cc1C | 0.0039 | 0.068 | -0.676 | -0.0426 (inactive) | -0.216 | -0.39 | 0.186 | -0.355 | 0.189 | 1.08 | -0.689 | -0.268 | -0.0473 | -0.319 | -0.119 | -0.184 | -0.153 | -0.122 | -0.16 | 0.857
CC(=O)N1Cc2ccccc2C[C@]2(N=C(c3ccc(OCCCO)cc3)O[C@@H]2c2ccccc2)C1=O | 1.55 | 0.835 | 1.05 | -2.31 (inactive) | 0.897 | 1.26 | 0.17 | 0.33 | 0.275 | 0.503 | 1.1 | -1.56 | 0.179 | 1.01 | 0.446 | -0.13 | 0.163 | 0.682 | 1.78 | 1.64
COCCOC(=O)N1C(=O)[C@@]2(c3ccccc31)[C@H](c1ccc(OCCO)cc1)N1[C@H](c3ccccc3)[C@H](c3ccccc3)OC(=O)[C@H]1[C@@H]2C(=O)Nc1nc2ccccc2s1 | 1.45 | -0.223 | 0.414 | 0.579 (inactive) | 0.967 | 0.986 | 0.545 | 0.852 | 0.293 | 0.34 | 1.34 | -1.33 | 0.492 | 1.68 | 0.397 | 0.0431 | -0.0769 | 0.516 | 0.903 | 1.13
CCC[C@@H]1C[C@@]1(CCC)[C@@H](NP(=O)(c1ccccc1)c1ccccc1)c1ccc(Cl)cc1 | 0.219 | 0.0536 | 0.292 | -2.26 (inactive) | -0.489 | -0.965 | -0.537 | -0.366 | 0.102 | 1.18 | -0.213 | -1.62 | -0.427 | -0.915 | -1.31 | -0.127 | 1.44 | -0.532 | -0.357 | -0.846
COC(=O)[C@@]1(Cc2ccc(OC)cc2)[C@H]2c3cc(C(=O)N(C)C)n(CCc4c[nH]c5ccc(O)cc45)c3C[C@H]2CN1C(=O)c1ccccc1 | 1.06 | 1.43 | 0.984 | -1.65 (inactive) | 0.934 | 1.12 | 0.562 | 1.23 | -0.509 | 1.26 | 1.06 | -0.0903 | -0.217 | 1.83 | 1.25 | -0.0196 | 0.488 | 2.27 | 1.3 | 1.28
